In the first experiment the test system is RARa homodimer (NR concentration 270 nM). As to the kind of experiment: PBM binding z-score (relative to random genomic background probes); higher = stronger binding; sequences stand for … in GC…GCGATTGACAGCGTAGAATGAAGG
The procedure, abridged:
(§1)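 Antibodies against each partner of ligand-free nuclear receptor dimers (one per run) detected binding on custom Agilent 4×180K protein-binding microarrays after 1 h incubation. The double-stranded probes had 34-nt variable regions carrying direct-repeat seeds, single-nucleotide variants, half-site ablations and random human genomic background sequences. Binding z-scores, from regression-normalized fluorescence, use the random background probes as reference.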
For the sequence AGTCAAAGTTCATCTAGGTAACGTATGATATGCT, the PBM binding z-score came out at 1.68. Still for that read-out and setting: under GCTATTAGTAGAAAGGGCAACCGAATGATTCTCG stands 1.09; under ATCCAAAGGTCGAAGGTGAGTATACCCACCCGAA, 0.353.

For TGAATGAGGTTATATGATCAGGGAACGTTGCAAA, the PBM binding z-score amounted to 0.606. The same measure, in the same setting: under CCTAGTTGGTCAGAAGGTCACACACCGGATATGA stands 3.08; under ATCTCTAGGTAAAAGTTCAGTGAATCCCGAGGAT, 0.604. The same measure, in the same setting: the value for TCGAGTAGGTTAGTTGGGGCATTCAGCCAACATA was -0.0281; that for TCTGCTAGGTCAGTTGGTCAGCTATCGAGCTGCC was -1.27; that for ACAGACAGGTGATGATGGTAACTCAGGCTATCAT was 0.598. As for TAGCATAGGTCATTGGGCCAGTATAGTACGCATC, the PBM binding z-score turned out to be 0.152. On the same count and under the same terms, under CCTACTTGGCCAAGGTCATTGATCAGTCAAAGCA stands 1.49; under CCAGACAGGTGAGAAGGTCACTCAGCCTCGATTA, 2.83. Same read-out and setting: under ACTAGTAGTTGACTTAGGGCAACCGATACGACGC stands 0.281; under ATCTCTAGGTAAGACTCAGTTCAGTGACGAACGC, 1.18; under ATATATAGGTTATCGGGTCATTCAGTTTGCGCAT, 3.1. On to AGTCAATGTTCACTAGGTAACGTAAGATTCAGCT, for which the PBM binding z-score is -0.0197.

In turn, ACTACTTGGTCAGCTGAGGTCACACACAATTCGG had a PBM binding z-score of 0.831. On the same count and under the same terms, under TCTCTGAGGACACGAAAGGTCAGAGCTCGACATC stands 0.907.

A further experiment concerns RARb:RXRa (NR concentration 270 nM, RXRa partner concentration 90 nM). Described as above. The procedure, abridged: as §1
Take TCTTGTAGATCAAGCAGGTTAGGAAAGCCTGAGT: the PBM binding z-score is -0.0169.

On to ATCTCTAGGTAGAGTTCAGTGAAAGATCGATAGA, for which the PBM binding z-score was 1.82. Turning to GCTTGTAGAGCAAGGTTAAGAAAGACTAAGCTAA, the PBM binding z-score worked out at 0.514.

CAAACTAGGTCAAATGTCAAAGTCGAGCCAACCA: the PBM binding z-score was determined as 4.26. Same read-out and setting: under TCATATAGGTATAGGTGAAAGTCGAACGATATGA stands 0.587; under CAAACTAGGTCAAGAGATCAAAGTCCGCTTCCCG, 3.92. Sequence CCTGCTAGGTCAATCGTCAGCTAAAGCAGCTCGC registered a PBM binding z-score of 3.63. On the same count and under the same terms, the value for CGTCAAAGTTCAAGGTAACGTGACAGAAAGCAGC was 5.08. Same read-out and setting: the value for ATCGAAACGTCGAGGTGAGTATAGAGAAAGGGAA was 0.508.

On to AGCGAAAGGTCGTGAGGTGAGTATACAGAAAGGC, for which the PBM binding z-score came to 4.29. The same measure, in the same setting: the value for CGAACTAGGGCATTGACAGGACAGTGAATAGTAA was 1.14; that for CGGACTGGGGCAAGGTTACCATAACGCACAGCCA was 1.67. Still for that read-out and setting: the value for AGCATGAGGTTACCAAAGATCAGGGAAACGCTTG was 2.07.

Sequence CTAGCAAGGTGAACAAGGTCGTTGATTACTATTC showed a PBM binding z-score of 2.15. On the same count and under the same terms, the value for CTACTAAGGTGAACAAGGTCGTTGATTACTATTC was 2.4.

CGTCCAAGGTCAAAGTTCAGTGAAGAGATGACGG had a PBM binding z-score of 5.44. On the same count and under the same terms, under TCTTGTAGATCAATAGAGGGTAAGAAAGTGCGCT stands 0.184. On the same count and under the same terms, under ATCGAAAGGTCGTGAGGTGCGTATACAGAAAGGC stands 3.85. The same measure, in the same setting: under CCTATTAGTTGAGCATAAGGGCAACCGAAGCTCG stands 1.1; under TCTTGTAGATCAACAGGAGGTTAAAAAAGATCGA, 0.47; under TGAATGAGGTTAAAGTTCAGGGAACGTGGCGTCG, 3.63. ATCTCTAGGTAAGACTCAATTCAGTGAAGAACGC: the PBM binding z-score was 0.115.

With AGTCAAAGTTCATCTAGGTAACGTATGATATGCT, the PBM binding z-score worked out at 4.95. With GCTATTAGTAGAAAGGGCAACCGAATGATTCTCG, the PBM binding z-score stood at 1.96. Consider ATCCAAAGGTCGAAGGTGAGTATACCCACCCGAA, for which the PBM binding z-score amounted to 3.97. Same read-out and setting: the value for TGAATGAGGTTATATGATCAGGGAACGTTGCAAA was 1.26. The sequence CCTAGTTGGTCAGAAGGTCACACACCGGATATGA returned a PBM binding z-score of 3.85. The same measure, in the same setting: the value for ATCTCTAGGTAAAAGTTCAGTGAATCCCGAGGAT was 2.42. Same read-out and setting: under TCGAGTAGGTTAGTTGGGGCATTCAGCCAACATA stands 0.529; under TCTGCTAGGTCAGTTGGTCAGCTATCGAGCTGCC, 3.39. With ACAGACAGGTGATGATGGTAACTCAGGCTATCAT, the PBM binding z-score was determined as 0.146. Still for that read-out and setting: the value for TAGCATAGGTCATTGGGCCAGTATAGTACGCATC was 3.97; that for CCTACTTGGCCAAGGTCATTGATCAGTCAAAGCA was 3.49.

CCAGACAGGTGAGAAGGTCACTCAGCCTCGATTA showed a PBM binding z-score of 3.58. The same measure, in the same setting: the value for ACTAGTAGTTGACTTAGGGCAACCGATACGACGC was 0.593. Same read-out and setting: under ATCTCTAGGTAAGACTCAGTTCAGTGACGAACGC stands 0.528; under ATATATAGGTTATCGGGTCATTCAGTTTGCGCAT, 2.96; under AGTCAATGTTCACTAGGTAACGTAAGATTCAGCT, 0.143. On the same count and under the same terms, under ACTACTTGGTCAGCTGAGGTCACACACAATTCGG stands 3.59; under TCTCTGAGGACACGAAAGGTCAGAGCTCGACATC, 4.2.
